# Screening results deposited in PubChem BioAssay by National Center for Advancing Translational Sciences (NCATS).
# The sample as a whole holds a higher share of hits than the screen did.
# TRb-SRC2 inh: TRbeta-SRC2 interaction inhibition | P10828 | TRbeta-SRC2 peptide binding, fluorescence polarization; receptor liganded with 1 µM T3 | Potency, µM (highest dose often 106 µM), without a hit: at the top dose activity change, negative = inhibition, hits mostly inhibitors | 280,000 tested, 0.065% active; active = well fitted inhibition curve with a large enough effect; inconclusive = small, poorly fitted or top-dose-only effect, or effect the other way;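 also: plate controls were bound peptide for no effect and peptide without receptor for full effect; nearly all actives have a fitted effect of over 50% in size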
#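 TRb LBD 0.6 uM + Texas Red SRC2 peptide 20 nM, 1 uM T3, Tris buffer w/ 5% DMSO; compound pinned, 5 h RT; FP read ex 555/em 632; normalized to unbound and bound controls.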
# RGS12 GoLoco inh: RGS12 GoLoco-Gai1 interaction inhibition. Gai1:RGS12 GoLoco peptide FP, rhodamine, 10 min. Potency, µM (doses to about 61.6 µM), for the others: at the highest dose activity, negative = inhibition, actives largely listed as inhibitors. 230,000 tested, 0.44% active; active = well fitted inhibition curve with a large enough effect, not every such curve was filed as active; inactive = no such curve, though single readings can be large or run the other way; also: % is scaled to controls: 0 for no effect and ±100 for the full control effect; nearly all actives have a fitted effect of over 30% in size
# Target sequence (P63096 whole entry, looked up): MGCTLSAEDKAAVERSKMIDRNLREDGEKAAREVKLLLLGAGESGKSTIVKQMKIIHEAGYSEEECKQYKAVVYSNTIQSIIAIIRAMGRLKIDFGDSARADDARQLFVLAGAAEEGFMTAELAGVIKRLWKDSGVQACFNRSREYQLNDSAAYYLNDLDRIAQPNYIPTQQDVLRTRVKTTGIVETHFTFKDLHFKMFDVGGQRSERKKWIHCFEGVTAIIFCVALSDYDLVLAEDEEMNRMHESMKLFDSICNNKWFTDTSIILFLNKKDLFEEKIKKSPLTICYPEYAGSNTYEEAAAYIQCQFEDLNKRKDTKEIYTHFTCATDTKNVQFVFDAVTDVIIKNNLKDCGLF
# ERG-DNA inh: blocks human ERG Ets domain binding to DNA. P11308. fluorescence polarization, His-ERG Ets domain / labelled DNA. 370,000 tested, 0.028% active. Potency, µM (top dose mostly 76.9 µM), without a hit: top-dose FP activity, negative = inhibition, usual class: inhibitors; active = well fitted inhibition curve with a large enough effect in the polarisation, with a control signal flat; inconclusive = small, poorly fitted or top-dose-only effect, or effect the other way, or a change in a side signal; inactive = no such curve, though single readings can be large or run the other way; the % refers to the polarisation;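 also: polarization taken with two DNA probes labelled with fluorescein and Texas red; % of control where 0% means no effect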
#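 His-tagged ERG Ets domain (1 uM in the protein solution; 300mM KCl, 50mM Tris-HCl, 1mM EDTA, 1mM DTT, pH 7.5) received compound, then a probe mix of 5 nM fluorescein-DNA and 100nM Texas-615-DNA. Fluorescence polarization was read for both dyes.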
# TexasRed fluor: alters Texas Red total fluorescence, flagging assay interference; TRb/SRC2 Texas Red total fluorescence interference; Potency, µM (titrated, usually from 106 µM), for inactives: top-dose fluorescence change, negative = quenching; 280,000 tested, 0.29% active; active = well fitted curve in either direction with a large enough effect; inconclusive = small, poorly fitted or top-dose-only effect; also: % is scaled to controls: 0 for no effect and ±100 for the full control effect
#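 Flags fluorescent or light-absorbing compounds by total fluorescence, S + 2P, at 555 nm excitation and 632 nm emission. Mixture: 20 nM Texas Red SRC2 peptide, 0.6 uM human TRb LBD, 1 uM T3, 5% DMSO; compound exposure 5 h at ambient temperature.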
# * = called active by the depositor; ? = inconclusive; / = no result shown; ! = not active in a repeat; [ ] = another dose, or the depositor's remark. Potency is read from the fitted curve at half-maximal effect.
SMILES,TRb-SRC2 inh,RGS12 GoLoco inh,ERG-DNA inh,TexasRed fluor
NC(N)=NC[C@H](N)C(=O)O,/,-4%[14.2 µM],/,/
CC(=O)c1cc(O)c2ccccc2c1O,3%,14µM*,0%,-7%
O=Cc1ccc(-c2cccs2)s1,/,/,10%,/
COc1ccc(OCC(O)CN2C(=O)c3ccccc3C2=O)cc1 (centres undefined),/,/,13µM*,/
CC(=O)Nc1nc(CC(C)C)cc(-c2ccccc2)c1C#N,-6%,-2%,2%,-2%
CCN(Cc1c(F)cccc1Cl)c1c([N+](=O)[O-])cc(C(F)(F)F)cc1[N+](=O)[O-],-4%[201 µM],/,/,-2%[201 µM]
COc1ccc(-c2nc3c(c4c2C[C@H](c2ccccc2)OC4)CN(S(=O)(=O)c2ccc(NC(C)=O)cc2)CC3)c(C)c1,-1%[11.2 µM],8%[14.2 µM],/,-6%[11.2 µM]
CCn1cc2nc(SCC(=O)Nc3ccc(OC)c(OC)c3)n(Cc3ccc(OC)cc3)c(=O)c2n1,/,/,27%,/
CSc1nc(N)nc(SCC(=O)Nc2cccc(F)c2)c1C#N,?,16%,8%,1.3µM*[quencher]
COc1ccc(NC(=O)Cn2cnc3c(nc4n3CCCCC4)c2=O)cc1Cl,8%,/,?,?
CN1/C(=C\C=C2/SC(=S)N(CC(=O)O)C2=O)C(C)(C)c2ccccc21,?,-144%,?,45µM*[fluorescent]
CCC(C(=O)O)C1CCC(C)C(C(C)C(O)C(C)C(=O)C(CC)C2OC3(C=CC(O)[C@@]4(CC[C@](C)(C5CC[C@@](O)(CC)C(C)O5)O4)O3)C(C)CC2C)O1 (some centres undefined),7%,28µM*,/,-3%
CCOC(=O)c1sc(Nc2nc3cc4c(cc3s2)OCO4)cc1C,2%,29%,0%,0.32µM*[quencher]
CCc1ccc(-c2cc(C(=O)N/N=C/c3c[nH]c4ccccc34)[nH]n2)cc1,6%,7%,8%,-11%
COC(=O)c1cc(=O)c(O)c2c(O)c(O)ccc2c1,-2%,2.8µM*,/,?
CCC(=O)/C=C1/Sc2ccc(OC)cc2N1CCO,0%,3%,1%,-3%
CCCCCCCC/C=C\CCCCCCCCCCCCC,-3%[201 µM],/,/,-1%[201 µM]
CCCCOc1ccc(C2OC34CCCCC3C(C#N)(C#N)C2(C#N)C(=N)O4)cc1 (centres undefined),-13%,25µM*,-5%,3%
CCN1/C(=C/C=C/c2oc3ccc(-c4ccccc4)cc3[n+]2CC)Oc2ccc(-c3ccccc3)cc21,6%,-196%,32µM*,-2%
CN(CC(=O)NCc1ccc(F)cc1)S(=O)(=O)c1ccc2[nH]c3c(c2c1)CCCC3,-7%,/,3%,18µM*[quencher]
CC(C)C(=O)OC(=O)C(C)C,5%[201 µM],/,/,-1%[201 µM]
CCOc1ccc(N2CC(c3nc4ccccc4n3CCCOc3ccccc3OC)CC2=O)cc1 (centres undefined),-6%,/,-2%,71µM*[quencher]
CCOC(=O)N1CCN(Cc2nc3cc(NC(=O)c4ccccc4[N+](=O)[O-])ccc3n2C(C)C)CC1,?,/,2%,8.9µM*[quencher]
COc1ccc(-c2nnc(Nc3ccc(CC(N)=O)cc3)c3ccccc23)cc1,?,-4%,-3%,35µM*[quencher]
CC(C)c1cccc(C(C)C)c1,1%[201 µM],/,/,-2%[201 µM]
SMILES,TRb-SRC2 inh,RGS12 GoLoco inh,ERG-DNA inh,TexasRed fluor
Cc1cc2oc3ccc(NCCCN4CCOCC4)cc3c(=O)c2cc1C,/,/,-5%,/
Cc1ccc(NC(=O)Cc2ccc(Cl)c(Cl)c2)cc1S(=O)(=O)N(C)C,5%[53 µM],-8%,5%,-2%[53 µM]
CC#CCN1c2ccccc2[C@]23C[C@@H](C(=O)OC)N(S(=O)(=O)c4ccc([N+](=O)[O-])cc4)C2=NC(C(=O)OC)=C(C(=O)OC)[C@H]13,5%[11.2 µM],6%[14.2 µM],/,0%[11.2 µM]
COc1ccc(-c2cn3c(n2)sc2cc(C(=O)Nc4cc(OC)cc(OC)c4)ccc23)cc1,-15%,/,3%,0.0007µM*[quencher]
Cc1cccc(OCC(=O)NCC2(N3CCN(C)CC3)CCCCC2)c1C,-10%,/,0%,1259µM*[quencher]
C/C(=N\NC(=O)c1cc2ccccc2cc1O)c1ccc2c(c1)OCO2,23%,60%,8%,35µM*[quencher]
Cc1ccc(-c2cc3nccc(-c4cc([N+](=O)[O-])ccc4O)n3n2)cc1,-6%,/,12%,45µM*[quencher]
CN1CCN(C(=O)Cn2c(-c3cccs3)cc3cc(Cl)ccc32)CC1,-28%,/,1%,112µM*[quencher]
N#C/C(=C\Nc1ccc2cn[nH]c2c1)c1nc(-c2ccc(Cl)cc2)cs1,71µM*,82%,10%,?
COc1ccc(CNC(=O)COC(=O)Cc2ccc(Cl)cc2Cl)cc1,?,-7%,4%,35µM*[quencher]
Cc1ccc(Cl)cc1NC(=O)CN1C(=O)C(C)(C)c2cc(S(=O)(=O)N3CCCCC3)ccc21,-20%,/,0%,0.0045µM*[quencher]
COc1ccc(N2CCN(C(=O)c3cccnc3)CC2)c([N+](=O)[O-])c1,-2%,20µM*,10%,-3%
CN1CC(O)C2=CC(=O)C(=O)C=C21 (centres undefined),-24%,3.5µM*,/,?
COc1cc2ccc(=O)oc2cc1O,-10%,28µM*!,-1%,-4%
O=C(O)c1ccc(C(=O)O)c(C(=O)Nc2ccc3c(c2)Cc2ccccc2-3)c1,/,8%[14.2 µM],/,/
O=C(Cn1c(-c2cccs2)cc2ccccc21)NCCCN1CCN(c2ccc(F)cc2)CC1,?,/,0%,63µM*[quencher]
N#CCCSC(=S)[C@H]1CCCC1=N,/,2%[14.2 µM],/,/
CC1Cc2cc(S(=O)(=O)NCc3ccc(N(C)C)cc3)ccc2N1C(=O)C1CCC1 (centres undefined),-11%,/,4%,22µM*[quencher]
CCCCCCCCOC(=O)c1cc(O)c(O)c(O)c1,5%[201 µM],/,/,-3%[201 µM]
COC(=O)c1ccc(N)cc1O,-1%,4%,-3%,-1%
O=C(N/N=C\c1cccs1)c1ccccc1-n1cccc1,6%,2%,-11%,-1%
CCOc1ccc(C2OC34CCCCC3C(C#N)(C#N)C2(C#N)C(=N)O4)cc1OC (centres undefined),-9%,1.4µM*,?,1%
CC(COc1ccc(C(C)(C)C)cc1)OS(=O)OCCCl (centres undefined),-1%[201 µM],/,/,0%[201 µM]
CCOc1cc(CNc2ccc(O)cc2)cc(Br)c1OCc1ccccc1F,32µM*,-23%,-26%,?
NC(C(=O)O)C(O)c1ccc(O)c(O)c1 (centres undefined),6%,2%,/,-17%
CN(Cc1cc(C(C)(C)C)cc(Br)c1O)Cc1cc(C(C)(C)C)cc(Br)c1O,/,-1%[14.2 µM],/,/
N#Cc1ccc(NC(=O)Cn2c3[n+](c4ccc(C(F)(F)F)cc42)CCCCC3)cc1,4%,4%,1%,-2%
CC(CC(=O)O)(CC(=O)O)c1ccccc1,/,6%[14.2 µM],/,/
O=C1c2ccccc2C(=O)N1CC(O)COc1ccc(Cl)cc1 (centres undefined),/,/,-1%,/
Cc1ccccc1Nc1c(-c2cc(Br)ccc2F)nc2ccccn12,-4%,/,5%,3.2µM*[quencher]
